Screening results as filed in PubChem BioAssay.
Myeloid diff 2: promotes myeloid progenitor differentiation; calls only at 10 µM; AID 624256; ER-HoxA9 myeloid progenitors, lysozyme-GFP differentiation, flow cytometry; 360,000 tested, 1% active;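 active = normalized GFP-positive differentiation at or above the plate's own cutoff, the solvent-only control mean plus 3 SD; inconclusive = no clear call, values can overlap the other calls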;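 also: cells exposed to compound for four days before flow analysis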
ABCB6 inh MLPCN: inhibitors of human ABC transporter ABCB6; K562-ABCB6 porphyrin accumulation, flow cytometry, 1 h; stronger effect = lower value; fluorescence ratio to DMSO, % at 10 µM; 360,000 tested, 0.19% active;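 active = fluorescence ratio to DMSO below 75%, the collection mean minus 3 SD; inconclusive = too few cells collected in the well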;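 also: signal is porphyrin accumulated inside mitochondria; 100% equals median channel fluorescence of DMSO control wells; lower ratio means ABCB6 inhibition with less porphyrin fluorescence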
TLR4-MyD88 BLA: blocks binding of human TLR4 to MyD88; O00206+Q99836; HeLa CL3-4 TLR4/MyD88 BLA complementation, FRET ratio; inhibition, % at 8.4 µM; 200,000 tested, 0.18% active; in the data active = inhibition above about 25%;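 also: 0% = vehicle and 100% = reference inhibitor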
NOD2-RIPK2 inh: NOD2-RIPK2 protein interaction inhibition. CHO BLA complementation NOD2-RIPK2, CCF4 ratio. inhibition, % at 4.98 µM. O43353. AID 624267. 360,000 tested, 0.38% active; in the data active = inhibition above about 21%;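 also: 0% = vehicle only and 100% = reference blocker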
TLR9-MyD88 inh: TLR9-MyD88 interaction inhibition; CHO BLA complementation TLR9-MyD88, CCF4 FRET ratio; AID 504734; 340,000 tested, 0.21% active; inhibition, % at 4.98 µM;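 active = inhibition above the mean over all tested compounds plus 3 SD, cut at about 21% in these data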;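 also: 0% = DMSO only wells and 100% = clavulanate BLA inhibitor control wells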
Myeloid diff: promotes myeloid progenitor differentiation; shares compounds with Myeloid diff 2; 2,300 tested, 2% active; AID 651706; calls only; ER-HoxA9 myeloid progenitors, GFP/Mac1 double-positive flow;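 active = share of green or green-and-red cells above 9 and 9% in run 1 or 4 and 3% in run 2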
GFP autofluor: flagged as fluorescent in myeloid differentiation counter-screen | 2,300 tested, 7.4% active | fluorescence response, % (concentration not given with the values) | ER-HoxA9 myeloid progenitors, no estrogen, GFP autofluorescence flow cytometry; vehicle wells 0%, positive control 100% | shares compounds with Myeloid diff 2;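 active = over 5% cells positive for green fluorescent reporter, or over 2% positive for both it and APC stain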;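 also: range taken on the double positive population between DMSO and positive control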
An asterisk follows results filed as active; i = inactive; ? = inconclusive; nt = no result shown; + = active, no number. The list is not random: actives were taken first. Their share in the collection is about 1.7%.

SMILES | Myeloid diff 2 | ABCB6 inh MLPCN | TLR4-MyD88 BLA | NOD2-RIPK2 inh | TLR9-MyD88 inh | Myeloid diff | GFP autofluor
CCn1c(=O)n(CC(=O)N(C)Cc2ccccc2)c(=O)c2ccccc21 | + | 101.0 | 3.9 | -7.8 | 2.1 | i | 0.0
Cc1cccc(C)c1OCC(=O)OCC(=O)Nc1ccc(Cl)cn1 | i | 89.0 | nt | -4.2 | -18.2 | nt | nt
COc1ccc(OC)c(NC(=O)C(=O)NCCC2=CCCCC2)c1 | i | 91.0 | -3.9 | -2.7 | -2.1 | nt | nt
COc1cc(N(Cc2ccccc2)Cc2ccccc2)c2ncn(C(C)C)c2c1 | i | 103.0 | nt | 1.8 | 3.5 | nt | nt
CN1CCc2c(sc(/N=C/c3cccs3)c2C(N)=O)C1 | i | 108.0 | 0.2 | -7.3 | -4.8 | i | 0.0
O=S(=O)(NCCNS(=O)(=O)c1cccs1)c1cccs1 | i | 94.0 | -3.6 | -6.8 | -6.1 | nt | nt
CC1Cc2c([nH]c(=O)n(-c3ccccc3)c2=O)O1 (centres undefined) | i | 107.0 | nt | -3.7 | 1.8 | i | 0.3
O=c1oc2ccccc2c(Nc2ccccc2O)c1[N+](=O)[O-] | + | 94.0 | 6.0 | -0.9 | 0.4 | i | 0.0
COc1ccc2sc(-c3ccc(SC)cc3)c(-c3ccc(O)cc3)c2c1 | i | 98.0 | nt | 4.9 | -2.3 | nt | nt
Cc1ccc(N=C2NC(=O)/C(=C/c3cn(C)c4ccccc34)S2)cc1C | + | 149.0 | -23.4 | -8.6 | -10.5 | i | 35.3*
CCN(CC)CCNC(=O)c1cc2c(-c3ccc(Cl)cc3)nn(C)c2s1 | + | 101.0 | -7.0 | -0.8 | 3.4 | i | 0.0
Cc1cccc(NC(=O)c2ccco2)c1C | i | 102.0 | nt | 1.1 | -0.9 | i | 0.0
O=C(CSc1nc2ccsc2c(=O)n1NC(=O)c1ccccc1)Nc1nccs1 | + | 102.0 | -8.8 | -4.2 | -14.5 | i | 0.0
O=C(OCc1ccccc1)N1CCC2CC1c1cc(Cl)ccc12 (centres undefined) | ? | 93.0 | nt | 0.3 | -11.3 | i | 0.3
O=C(NCC1CCN(S(=O)(=O)c2ccccc2)CC1)Nc1ccccc1 | i | 96.0 | nt | -9.3 | 1.9 | nt | nt
CSc1ccccc1NC(=O)Nc1ccc(Cl)cc1 | i | 96.0 | 1.3 | -9.7 | -10.9 | i | 0.0
CCOc1ccc(C(=O)C[n+]2cccc3cc(C)ccc32)cc1 | + | 558.0 | nt | -18.5 | 8.1 | i | 54.0*
COc1ccc(C(=O)n2cnc3ccccc32)cc1 | i | 101.0 | nt | -2.8 | -1.3 | nt | nt
Cc1ccc(N2C=Nc3ccc(C)c4nc(C)cc2c34)cc1 | i | 101.0 | 4.2 | 6.1 | 1.2 | nt | nt
CCOC(=O)/C(C#N)=C/c1c(N2CCN(C)CC2)nc2c(C)cccn2c1=O | i | 99.0 | nt | -3.9 | 3.6 | nt | nt
Cc1ccc(-c2[nH]c(-c3ccccc3)nc2SCC(=O)NCC2CCCO2)cc1 (centres undefined) | i | 96.0 | 9.7 | -17.4 | 9.2 | nt | nt
COc1ccc(-n2c(Cc3cccn3C)nnc2SCC(=O)Nc2nc(C)cs2)cc1 | i | 102.0 | -4.2 | -0.3 | -3.2 | i | 0.3
O=C(Cn1c(=O)cnc2ccccc21)N1CCN(S(=O)(=O)c2cccc([N+](=O)[O-])c2)CC1 | i | 97.0 | nt | -3.7 | -1.4 | nt | nt
COc1ccc(OC)c(S(=O)(=O)n2nnc3ccccc32)c1 | i | 97.0 | -5.2 | -3.5 | -1.7 | nt | nt
COc1ccc(F)cc1S(=O)(=O)n1nnc2ccccc21 | i | 108.0 | -9.7 | -5.6 | -11.2 | i | 0.0
SMILES | Myeloid diff 2 | ABCB6 inh MLPCN | TLR4-MyD88 BLA | NOD2-RIPK2 inh | TLR9-MyD88 inh | Myeloid diff | GFP autofluor
C=CCn1c(NCc2cc(Cl)ccc2O)nc2ccccc21 | i | 96.0 | nt | 1.8 | 0.7 | nt | nt
O=C(O)CCNS(=O)(=O)c1ccc(Oc2ccccc2)cc1 | i | 100.0 | 2.0 | 4.8 | 1.6 | i | 0.0
COc1ccc(NC(=O)C2CCCN(S(=O)(=O)c3cccs3)C2)cc1OC (centres undefined) | + | 98.0 | 0.6 | -5.0 | -14.6 | i | 0.4
CCN(C(=O)CN1CCc2ccccc21)c1c(N)n(Cc2ccccc2)c(=O)[nH]c1=O | i | 100.0 | -0.9 | -4.2 | 4.1 | i | 0.2
Cc1nn2c(N3CCOCC3)c3c(nc2c1-c1ccccc1)CCCC3 | + | 102.0 | 2.5 | 1.9 | 11.2 | i | 1.5
FC(F)(F)c1cccc(NC(=S)NC2CCCC2)c1 | i | 75.0 | -6.1 | 0.2 | 8.1 | nt | nt
